{"source": "the OligoGym collection"}
{"biological_target": "FAN1", "assay": "pooled miR-30 sensor sort-seq; sequence = guide strand", "details": "shRNA"}
{"sequence": "ATAACTTCTGACCAGTAGCTGA", "sensor-assay potency score (higher = more potent)": -0.771}
{"sequence": "TTGGTCATCTTAATCCAGCTTA", "sensor-assay potency score (higher = more potent)": 0.33}
{"sequence": "TTTCACATCTTGCACAGCCATT", "sensor-assay potency score (higher = more potent)": -1.51}
{"sequence": "TAACATGATCGCATTATCTGAG", "sensor-assay potency score (higher = more potent)": 0.286}
{"sequence": "TTGACCAACAGGACTGTTGAAA", "sensor-assay potency score (higher = more potent)": -0.462}
{"sequence": "TTTTTGAGAACTGTTCTCCAAA", "sensor-assay potency score (higher = more potent)": -0.862}
{"sequence": "TTACATATAACTTCTGACCAGT", "sensor-assay potency score (higher = more potent)": 0.259}
{"sequence": "TTCTTTGATACACTCTTGCTTT", "sensor-assay potency score (higher = more potent)": -0.307}
{"sequence": "TAACTAGGAAACTCCATTCGGC", "sensor-assay potency score (higher = more potent)": -0.0842}
{"sequence": "TAAGCAACTGTCATCCTGCAGA", "sensor-assay potency score (higher = more potent)": 0.0838}
{"sequence": "TTGAACTTTTTACAGCTCGGAG", "sensor-assay potency score (higher = more potent)": -1.04}
{"biological_target": "FANCF", "assay": "pooled miR-30 sensor sort-seq; sequence = guide strand", "details": "shRNA"}
{"sequence": "TCTCTTGGAGTGTCTCCTCATC", "sensor-assay potency score (higher = more potent)": -1.11}
{"sequence": "ATAGACAGGAGACAGCGCTGGG", "sensor-assay potency score (higher = more potent)": -0.33}
{"sequence": "TTGGGTTCTCTCTATAGCCATT", "sensor-assay potency score (higher = more potent)": -1.39}
{"sequence": "TTATCTTTCAGAGGTGGAGGGG", "sensor-assay potency score (higher = more potent)": -0.733}
{"sequence": "TAGACAGGAGACAGCGCTGGGT", "sensor-assay potency score (higher = more potent)": -0.533}
{"sequence": "TTCAAAATCTCCATCCTGCGCT", "sensor-assay potency score (higher = more potent)": 0.034}
{"sequence": "TTAGAACTTTATCTTTCAGAGG", "sensor-assay potency score (higher = more potent)": -1.12}
{"sequence": "TTTCTGAAGGTCATAGTGCAAA", "sensor-assay potency score (higher = more potent)": -1.33}
{"sequence": "TTGAAACCTATTGTGCAACTCC", "sensor-assay potency score (higher = more potent)": 0.168}
{"sequence": "TCTATAGCCATTGAAGCGCAGC", "sensor-assay potency score (higher = more potent)": -1.1}
{"sequence": "AAGAGGTCTGTCCAGATGCTAA", "sensor-assay potency score (higher = more potent)": -1.55}
{"sequence": "TTTGGGTTCTCTCTATAGCCAT", "sensor-assay potency score (higher = more potent)": -1.05}
{"sequence": "TAGAACTTTATCTTTCAGAGGT", "sensor-assay potency score (higher = more potent)": 0.316}
{"sequence": "TATCTTTCAGAGGTGGAGGGGC", "sensor-assay potency score (higher = more potent)": -0.0769}
{"sequence": "TACTTCAAAATCTCCATCCTGC", "sensor-assay potency score (higher = more potent)": 0.811}
{"sequence": "TTCATCAGAGAGTCCTCCTGGA", "sensor-assay potency score (higher = more potent)": 0.554}
{"sequence": "TTGGAGTGTCTCCTCATCGGCG", "sensor-assay potency score (higher = more potent)": -0.931}
{"sequence": "TTTTGTAAACTATATATTCTAT", "sensor-assay potency score (higher = more potent)": -0.511}
{"sequence": "TGACAGAGGCTTTGAAACCTAT", "sensor-assay potency score (higher = more potent)": -1.18}
{"sequence": "ATGTGCACCGCAGACCGCCGGC", "sensor-assay potency score (higher = more potent)": -1.25}
{"sequence": "AAACCTATTGTGCAACTCCTCC", "sensor-assay potency score (higher = more potent)": -0.726}
{"sequence": "TGGAAGTTCGCTAATCCCGGAA", "sensor-assay potency score (higher = more potent)": -0.728}
{"sequence": "ATAGCCATTGAAGCGCAGCATG", "sensor-assay potency score (higher = more potent)": -1.41}
{"sequence": "TTGGGACTCAGTTCCAACCCAA", "sensor-assay potency score (higher = more potent)": -0.182}
{"biological_target": "FANCG", "assay": "pooled miR-30 sensor sort-seq; sequence = guide strand", "details": "shRNA"}
{"sequence": "TATAGGAATGGTCACATTCCTA", "sensor-assay potency score (higher = more potent)": -1.18}
{"sequence": "TACACCTGGACCAACACAGGCC", "sensor-assay potency score (higher = more potent)": 0.254}
{"sequence": "TTGCAGACTATGGAGGAGCCCT", "sensor-assay potency score (higher = more potent)": -1.08}
{"sequence": "TAAATTCACTAATTGCCACTTT", "sensor-assay potency score (higher = more potent)": 0.314}
{"sequence": "TACAACAGTGCTCTCTGTGGAT", "sensor-assay potency score (higher = more potent)": -0.172}
